Among all 230,000 compounds or so, about 310 (0.13%) were called active. Another 2% or so got no clear call; they are omitted. Calls follow the shape of the dose curve; as a rule, active = well fitted activation curve with a large enough effect; inconclusive = small, poorly fitted or top-dose-only effect; inactive = no such curve, though single readings can be large or run the other way. The list comes from a sample in which actives are over-represented; it also holds similar structures and randomly drawn compounds.
Potency is read from the fitted curve at half-maximal effect.

This assay can be described thus: qHTS Multiplex Assay to Identify Dual Action Probes in a Cell Model of Huntington: Cytoprotection (ATP). Also: nearly all actives have a fitted effect of over 45% in size.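 As to cytoprotection (ATP increase): toxic huntingtin expression switched on by the ecdysone agonist tebufenozide; % of control where 0% means no effect.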 Particulars: PC12 HTT-Q103 induced, ATP luminescence, 40 h; series mostly up to 56.4 µM; cytoprotection (ATP increase): at the top concentration. An outline of the steps: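 Stable PC12 Q103-GFP cells in serum-supplemented, phenol red-free DMEM; induction by tebufenozide at 100 nM final; compound dose series; cell viability quantified luminescently from ATP.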
`O=C1OCCN1C(=O)[C@H]1[C@H](c2ccc(F)cc2)C(c2ccccc2)=NN1c1ccc(Br)cc1`: the cytoprotection (ATP increase) was -121% [at 40.3 µM] (inactive).

Turning to `S=C(NCCCc1cnc[nH]1)NCCCN(Cc1ccc(Cl)c(Cl)c1)c1ccc(Br)cn1`, the “cytoprotection (ATP increase)” value is -350% (inactive).

`CC1(OC(=O)C2CCCC2)C(=O)C=C2C=C(c3ccc(C#N)cc3)OC=C2C1=O` (stereo not drawn): the “cytoprotection (ATP increase)” value is 14.5% (inactive).

With `O=C(OCc1ccccc1)c1ccc(O)cc1`, the “cytoprotection (ATP increase)” value is 9.85% (inactive).

For `C/C=C/C=N/NC(=O)c1ccncc1`, the “cytoprotection (ATP increase)” value is -10.9% (inactive).

Consider `O=P(O)(O)C(O)c1ccc2ccccc2c1` (stereo not drawn), for which the “cytoprotection (ATP increase)” value was -34.5% (inactive).

`COc1cccc([C@@H]2Oc3ccc(Br)cc3C(=O)[C@H]2OC(=O)NCCc2ccc(OC)c(OC)c2)c1`: the “cytoprotection (ATP increase)” value is -49.1% (inactive).

Take `O=C(Cn1cnc2c(nnn2Cc2ccc(F)cc2)c1=O)NCc1ccc2c(c1)OCO2`: the cytoprotection (ATP increase) was 7.52% [at 10 µM] (inactive).

With `COc1ccccc1-n1nnnc1S(=O)(=O)Cc1ccc(Cl)cc1`, the Potency is 25.1 µM (active).

Turning to `COC(=O)CC1c2ccccc2C(Cc2ccc(OC)cc2)=C(C)N1C(=O)OC` (stereo not drawn), the cytoprotection (ATP increase) is -4.91% [at 10 µM] (inactive).

On to `CC(C)[C@@H]1NC(=O)[C@H](Cc2ccccc2)NC(=O)[C@@H](CC(=O)O)NC(=O)CNC(=O)[C@H](CCCNC(=N)N)NC1=O`, for which the “cytoprotection (ATP increase)” value was -24.7% (inactive).

For the compound `CCOC(=O)C1CSC(CC(=O)Nc2ccc(OCC)cc2)C(=O)N1` (stereo not drawn), the cytoprotection (ATP increase) was 0.901% [at 10 µM] (inactive).

As to `COc1ccc(-c2nc3c(c4c2C[C@H](c2ccccc2)OC4)CN(C(=O)c2cccnc2)CC3)c(C)c1`, the cytoprotection (ATP increase) was 27.4% [at 10 µM] (inactive).

For the compound `N#Cc1c(-c2ccc(F)cc2)nc(-c2ccccc2)[nH]c1=O`, the “cytoprotection (ATP increase)” value is -15.7% (inactive).

Turning to `CCOC(=O)C1=C(C(=O)OCC)C(C(=O)OCC)N(S(=O)(=O)C(F)(F)F)c2ccccc21` (stereo not drawn), the “cytoprotection (ATP increase)” value is -4.86% (inactive).

Take `O=C1/C(=C/c2cccs2)SC(=S)N1C1CCS(=O)(=O)C1` (stereo not drawn): the cytoprotection (ATP increase) is -20.7% [at 10 µM] (inactive).

Consider `Cc1cc2oc(=O)cc(-c3ccccc3)c2c(C)c1/C=C/c1ccc(F)cc1`, for which the “cytoprotection (ATP increase)” value is 7.14% (inactive).

Consider `O=C(/C=C/c1cccc(F)c1)NC1CC1`, for which the “cytoprotection (ATP increase)” value is 25.8% (inactive).

Regarding `O=C1OCCN1C(=O)[C@H]1[C@H](c2ccccc2)C(c2ccc(F)cc2)=NN1c1ccccc1`, the “cytoprotection (ATP increase)” value is -95.6% (inactive).

Turning to `Cc1ccc(S(=O)(=O)N2CCC(=O)N([C@H](COCc3ccccc3)Cc3ccccc3)CC2)cc1`, the “cytoprotection (ATP increase)” value was -2.62% (inactive).

`COC(=O)C1=C(N)Oc2cc(C)[nH]c(=O)c2C1c1ccc(Cl)cc1` (stereo not drawn): the cytoprotection (ATP increase) was -1.17% [at 10 µM] (inactive).

As for `Cc1ccc(CC2(O)CCN(CCOc3ccc(O)cc3)CC2)cc1`, the “cytoprotection (ATP increase)” value was -66.8% (inactive).

As for `CCN1C(=O)N[C@@H](c2ccccc2)C(C(=O)OC)=C1C`, the cytoprotection (ATP increase) was -11.9% [at 10 µM] (inactive).

On to `O=C1c2ccccc2NC(c2ccc(-c3cccc(Cl)c3)o2)N1O` (stereo not drawn), for which the cytoprotection (ATP increase) is -70.6% [at 10 µM] (inactive).

Consider `CCOC(=O)C1CCCN(C(=O)c2cccc(S(=O)(=O)N3CCOCC3)c2)C1` (stereo not drawn), for which the cytoprotection (ATP increase) is 21.6% [at 10 µM] (inactive).

On to `C=CCNC(=O)c1ccc2c3n(nc2c1)-c1ccc(C)cc1CO3`, for which the cytoprotection (ATP increase) was -15% [at 10 µM] (inactive).

In the case of `C=C1c2cccc(OC)c2O[C@H](C(=O)OCC)[C@@H]1CCCCCC`, the “cytoprotection (ATP increase)” value was -42.4% (inactive).

Turning to `CC(C)(C)OC(=O)NCCCCC1=CC2=CC(=O)C(C)(OC(=O)c3cccs3)C(=O)C2=CO1` (stereo not drawn), the “cytoprotection (ATP increase)” value was -20.7% (inactive).

Regarding `COCCNc1nc(-c2ccccc2)nc2c1oc1ccccc12`, the cytoprotection (ATP increase) is 13.7% [at 10 µM] (inactive).

As to `N#Cc1ccc(-c2ccc(F)cc2)nc1Sc1ccccc1`, the “cytoprotection (ATP increase)” value is -6.63% (inactive).

For `CC[C@@]12C=C(/C=C/c3ccccc3)[C@](CC)(C1)[C@H](c1ccccc1)CC2=O`, the “cytoprotection (ATP increase)” value is -0.493% (inactive).

In the case of `COc1ccc(-c2nc3c(c4c2C[C@H](c2ccccc2)OC4)CN(S(=O)(=O)c2c(C)noc2C)CC3)c(C)c1`, the cytoprotection (ATP increase) is -10% [at 10 µM] (inactive).

Turning to `Cc1ccc(-c2ncc(Cl)cc2-c2ccc(S(C)(=O)=O)cc2)cn1`, the “cytoprotection (ATP increase)” value is -6.4% (inactive).

As to `Cc1ccc(NC(=O)O[C@@H]2C(=O)c3cc(Br)ccc3O[C@H]2c2ccc3c(c2)OCO3)cc1Br`, the “cytoprotection (ATP increase)” value was 18.1% (inactive).

As to `CO[C@@]12[C@@H](COC(N)=O)C3=C(C(=O)C(C)=C(N)C3=O)N1C[C@@H]1N[C@@H]12`, the “cytoprotection (ATP increase)” value is -173% (inactive).

As to `C=CC1=C2C=C(C3CC3)N(C(CO)CO)C=C2C(=O)C(C)(OC(=O)c2ccco2)C1=O` (stereo not drawn), the cytoprotection (ATP increase) is -26.7% [at 10 µM] (inactive).

On to `Cc1ccc(-c2cccc([C@H]3[C@@H]4C=CC[C@@H](C)[C@@H]4C(=O)N3Cc3ccccc3)c2)cc1`, for which the “cytoprotection (ATP increase)” value is -64.7% (inactive).

On to `O=C(N/N=C/c1cccc2cccnc12)[C@H]1C[C@@H]1c1ccccc1`, for which the cytoprotection (ATP increase) was 23.6% [at 10 µM] (inactive).

For `CCCCC/C=C\C/C=C\C/C=C\CCCCC(=O)NCC(=O)O`, the “cytoprotection (ATP increase)” value is 19.8% (inactive).

Take `O=C(c1cc2ccccc2o1)N1CCN(Cc2ccccc2)CC1`: the “cytoprotection (ATP increase)” value was -59.7% (inactive).

For the compound `COc1ccc(N2CCN(CCNC(=O)c3nnc(Cc4c(F)cccc4Cl)o3)CC2)cc1`, the cytoprotection (ATP increase) is 7.41% [at 0.074 µM] (inactive).

Take `CNC(=O)C1(C)C=CC2(CCCCC2)N1C(C)=O` (stereo not drawn): the “cytoprotection (ATP increase)” value was 20.6% (inactive).

Take `COc1ccc2c(c1)O[C@@H](c1ccc3c(c1)OCO3)[C@H](OC(=O)NCCc1ccc(OC)c(OC)c1)C2=O`: the “cytoprotection (ATP increase)” value was -180% (inactive).

For the compound `C=CCN1c2ccccc2[C@]23C[C@@H](C(=O)OC)N(S(=O)(=O)c4ccc([N+](=O)[O-])cc4)C2=NC(C(=O)OC)=C(C(=O)OC)[C@H]13`, the “cytoprotection (ATP increase)” value was -23.4% [at 10 µM] (inactive).

`C=CC1(C)CC(=O)C2(O)C(C)(O1)C(OC(C)=O)C(O)C1C(C)(C)CCC(O)C12C` (stereo not drawn): the “cytoprotection (ATP increase)” value was 1.35% (inactive).

On to `FCOC(C(F)(F)F)C(F)(F)F`, for which the “cytoprotection (ATP increase)” value was 32% (inactive).

In the case of `COC(=O)c1c(CCl)noc1C(=O)NC(C)C`, the “cytoprotection (ATP increase)” value was -17.6% (inactive).

With `O=C(Nc1cccc(C(F)(F)F)c1)c1cc(Br)cc(Br)c1O`, the “cytoprotection (ATP increase)” value is -60.4% (inactive).

Consider `CC(Nc1oc(-c2ccccc2)nc1-c1ccccc1)c1ccccc1` (stereo not drawn), for which the “cytoprotection (ATP increase)” value was -70.1% (inactive).

In the case of `COc1cc(OC)c2c(c1)OC(=O)CC2c1cc(OC)c(OC)c(OC)c1` (stereo not drawn), the “cytoprotection (ATP increase)” value is 10.6% (inactive).

For `C[C@H](NC(=O)c1nc[nH]c1C(=O)N[C@@H](C)C(=O)OC(C)(C)C)C(=O)OC(C)(C)C`, the cytoprotection (ATP increase) is 22% [at 10 µM] (inactive).

Regarding `C#CCCOC(=O)N1C2=NC(C(=O)OC)=C(C(=O)OC)[C@@H]3N(C)c4ccc(OC)cc4[C@]23C[C@H]1C(=O)OC`, the cytoprotection (ATP increase) is -19.2% [at 10 µM] (inactive).

For the compound `CCN1C(=O)N[C@@H](c2ccccc2)[C@H](C(C)=O)[C@H]1C`, the cytoprotection (ATP increase) is -16.1% [at 10 µM] (inactive).
